According to PubChem BioAssay (NCI):
This is part of a sample that, as a whole, favours compounds with a hit. Of some 83,000 tested, about 20% had one in any assay.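 The endpoint reported here, percent growth, reads 100 for growth as untreated, 0 for no net growth and -100 for all cells dead.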 A number with no mark means an inactive call. Activity calls are given as the source filed them.

system: SK-MEL-2 melanoma; assay: NCI-60 one-dose screen, 48 h (100 = growth as untreated, 0 = no growth, -100 = all killed); conditions: 10 µM unless noted
Method: Growth inhibition of the SK-MEL-2 human tumor cell line is measured as a screen for anti-cancer activity. Cells are grown in 96 well plates and exposed to the test compound for 48 hours. Compounds are tested at a single concentration, which is 10^-5 M for most compounds. The reported endpoint is percent growth (GI% or GIPRCNT), where numbers from 0 - 100% represent growth inhibition, and numbers from -100% - 0 represent cell death. For example, a value of 40 represents 60% growth inhibition. A value of 0 means no net growth occurred over the course of the experiment. A value of -40 indicates 40% of cells at the beginning of the experiment died by the end of the experiment. A value of -100 means all cells are dead at the end of the experiment.
NCI-60 Human Tumor Cell Lines Screen was performed using the standard one-dose NCI protocol, which is described in more detail at https://dtp.cancer.gov/discovery_development/nci-60/default.htm.
Compounds with GIPRCNT values below 10 were considered active. Activity score was based on GIPRCNT using the following formula: […]
Score is 0 for GIPRCNT values of 100 or above, 50 for GIPRCNT values of 0, and 100 for GIPRCNT values of -100.

SMILES	growth
Cc1c(C(N)=O)sc2ncn(Cc3ccccc3)c(=O)c12	109%
Clc1nc(Cl)c2ncn(-c3ccccc3)c2n1	17.8%
Cn1cc(-c2nc(-c3c[nH]c4ncc(F)cc34)cs2)c2cccnc21	120%
COc1ccc(-c2cnnn2-c2cc(OC)c3c(c2)OCO3)cc1	22.4%
c1cnc2n[nH]c(Nc3ncnc4c3sc3ncccc34)c2c1	103%
COc1ccc(C(=O)/C=C/c2c(Cl)nc3c(c(C)nn3-c3ccccc3)c2-c2ccc(Br)cc2)cc1	93.8%
Cc1cc([N+](=O)[O-])c(C)cc1C(=O)O	114%
CC1=NN(c2ccccc2Cl)C(=O)/C1=C\c1cn(S(=O)(=O)c2ccc(C)cc2)c2ccccc12	114%
CN(C)c1ccc(/C=C(\C#N)c2nc3ccccc3c(=O)[nH]2)cc1	36.5%
COc1cc([C@@H]2c3cc4c(cc3C(O[C@@H]3O[C@@H]5CO[C@@H](c6cccs6)OC5[C@H](O)[C@H]3O)C3COC(=O)[C@@H]32)OCO4)cc(OC)c1O (stereo not given in full)	-47.3% (active)
CCCCC(C#N)C(N)=O (stereo not given)	101%
CC[C@]1(O)CC2CN(CCc3c([nH]c4ccccc34)[C@@](C(=O)OC)(c3cc4c(cc3OC)N(C)[C@H]3[C@@](O)(C(=O)OC)[C@H](OC(C)=O)[C@]5(CC)C=CCN6CC[C@]43[C@@H]65)C2)C1 (stereo not given in full)	34.3%
CCOC(=O)c1ccccc1OC(=O)NNc1ccccc1	33.2%
COc1ccc2c3c(c(OCCCN(C)C)nc2c1)-c1ccc(Cl)cc1C3=O	72.5%
O=[N+]([O-])c1ccc(N/N=C\c2ccccc2[N+](=O)[O-])nc1	95.6%
Nc1cc(Cl)c(S(N)(=O)=O)cc1S(N)(=O)=O	-16.2% (active)
COc1ccc(C2=NNC(c3cc(Cc4ccc(O)c(C5CC(c6ccc(OC)cc6)=NN5)c4)ccc3O)C2)cc1 (stereo not given)	20.1%
O=C(Nc1ccc(Nc2ccncc2)cc1)c1ccc(Nc2ccnc3ccc([N+](=O)[O-])cc23)cc1[N+](=O)[O-]	82.2%
Cc1nnc(Nc2ccc(NC(=O)Nc3ccc(Cl)cc3)cc2)c2ccccc12	44%
COc1ccc2c(c1)C(=O)c1c-2c(OCCCN(C)C)nc2cc(Br)ccc12	97.7%

SMILES	growth
Cc1ccc2c(c1)C(=O)/C(=C/c1ncc([N+](=O)[O-])n1C)O2	-57.8% (active)
Oc1[nH]c2ccc(Cl)cc2c1/C=c1/ccc2c(c1)N=C(c1ccc(C(F)(F)F)cc1)N=2	63.3%
Cn1[nH]cc(/C=N/C(N)=O)c1=O	109%
COc1ccc(C2=NN(C(=O)c3cc(OC)c(OC)c(OC)c3)C(c3ccc(C#N)cc3)C2)cc1OC (stereo not given)	35.6%
COc1ccc(COC(C)=O)cc1	113%
O=C(NN(C(=O)c1ccccc1)c1cccs1)c1ccccc1	107%
COc1ccc(-c2c(-c3cc(OC)c(OC)c(OC)c3)noc2N)cc1	72.6%
Cc1ccc(C(=O)Nc2ccc(Cl)cc2C(=O)NCc2ccccc2)cc1	51.7%
COC(=O)[C@]1(CCSC)N[C@H](c2cn(-c3ccccc3)nc2C)[C@@H]2C(=O)N(c3ccc(C)cc3)C(=O)[C@@H]21	101%
Cc1c(NCc2nnc3n(Cc4ccccc4)c(=O)c4c5c(sc4n23)CCCC5)c(=O)n(-c2ccccc2)n1C	97.1%
CC[N+](CC)(CCOCCOCC[N+](CC)(CC)Cc1ccc([N+](=O)[O-])cc1)Cc1ccc([N+](=O)[O-])cc1	106%
Cc1nn(-c2ccc(Br)cc2)c2nc3c(nc12)C(=O)C(=O)c1ccccc1-3	102%
COc1ccc(CCN2CCCN3C2=Nc2ccccc2S3(=O)=O)cc1	51.9%
COC(=O)C[C@@H]1CC=CC(=O)/C1=C(O)/C=C/c1ccccc1	-22% (active)
Nc1ccc(C2=Nc3cccc4cccc(c34)S2)cc1	87.5%
COc1cc(/C=C2\COc3ccc(O)c(O)c3C2=O)cc(OC)c1	86.5%
O=C(CSc1nc2c(n1Nc1ccccc1)-c1ccccc1SC2)Nc1nc(-c2ccc(Cl)cc2)cs1	111%
O=C(NCCc1ccccc1)C1CCC(=O)N1Cc1ccc(Br)cc1 (stereo not given)	96.1%
O=c1cc(-c2cccnc2)oc2c1ccc1ccccc12	110%
O=Nc1ccc(O)c(=O)cc1	71.4%
